Screens (PubChem)
SMN2 splice up: SMN2 splice variant enhancement; HEK293 SMN2-luciferase splicing reporter, luminescence, 30-36 h; Potency, µM (doses to about 46.1 µM), for inactives: top-dose activity change, positive = activation, hits mostly activators; 210,000 compounds, 2.8% hits; also: % of control where 0% means no effect; nearly all actives have a fitted effect of over 55% in size
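qHTS luciferase splicing reporter: luminescence rises when SMN2 exon 7 is included in transfected HEK293 cells. Compound exposure lasted 30-36 h at 37C, with 4.5 mM final sodium butyrate as control, followed by a ONE-Glo read.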
Rab9 promoter act: activators of Rab9 promoter; Huh7 Rab9 promoter-luciferase reporter, luminescence, 24 h; 320,000 compounds, 2.8% hits; AID 485297; Potency, µM (doses to about 9.22 µM), inactives show at the highest dose activation, negative = inhibition, most hits filed as activators; also: % of control where 0% means no effect; nearly all actives have a fitted effect of over 60% in size
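Promoter activation is measured as luciferase luminescence in Huh7 cells stably transfected with a Rab9 promoter–luciferase construct, following 24 h compound exposure at 37 °C and 10 min reagent incubation at ambient temperature.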
ELG1 genotox: inducers of genotoxicity in HEK293T ELG1-luciferase cells; 330,000 compounds, 1.3% hits; HEK293T ELG1-luciferase reporter, luminescence, 16 h; Potency, µM (doses to about 46 µM), inactives show at the top dose activity change, positive = activation, hits mostly activators; also: % of control where 0% means no effect; nearly all actives have a fitted effect of over 60% in size
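HEK293T cells expressing luciferase-tagged ELG1 were treated with compound or DMSO for 16 hr at 37°C. Luciferase activity was then read after 30 min with ONE-Glo at room temperature; rising signal flags genetic stress.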
FLuc counter: counter-screen for miR-21 project: firefly luciferase inhibitors or activators; P08659; purified FLuc, Km substrates, luminescence inhibition; Potency, µM (doses to about 57.5 µM), without a hit: at the highest dose activity change, negative = inhibition, usual class: inhibitors; 360,000 compounds, 6.9% hits;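 also: plate controls were vehicle for no effect and reference inhibitor for full effect; nearly all actives have a fitted effect of over 55% in size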
Target sequence (P08659 whole entry, looked up): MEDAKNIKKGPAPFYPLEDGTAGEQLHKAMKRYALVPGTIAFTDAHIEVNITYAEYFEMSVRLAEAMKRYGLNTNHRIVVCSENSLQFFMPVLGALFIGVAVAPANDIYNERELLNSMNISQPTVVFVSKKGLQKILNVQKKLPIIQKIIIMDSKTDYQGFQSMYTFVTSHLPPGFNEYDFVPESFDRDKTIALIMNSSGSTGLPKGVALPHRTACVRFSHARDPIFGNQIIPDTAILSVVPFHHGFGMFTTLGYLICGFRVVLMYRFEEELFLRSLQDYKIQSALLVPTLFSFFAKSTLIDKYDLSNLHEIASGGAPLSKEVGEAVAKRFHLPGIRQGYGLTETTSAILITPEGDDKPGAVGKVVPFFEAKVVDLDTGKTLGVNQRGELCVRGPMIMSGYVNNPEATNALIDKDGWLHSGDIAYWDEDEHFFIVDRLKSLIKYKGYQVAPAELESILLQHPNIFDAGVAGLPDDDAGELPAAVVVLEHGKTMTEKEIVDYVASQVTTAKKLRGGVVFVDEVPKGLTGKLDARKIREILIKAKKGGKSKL
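Purified P. pyralis luciferase, 10 nM final, with Km-level 10 uM D-luciferin and 10 uM ATP in 50 mM Tris acetate pH 7.5, 10 mM Mg acetate, 0.01% Tween-20, 0.05% BSA; 6-point qHTS titration about 60 µM downward; luminescence read.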
NPC1 promoter act: activates the NPC1 promoter; AID 485313; Potency, µM (doses to about 9.22 µM), without a hit: at the highest dose activation, usual class: activators; 320,000 compounds, 2.4% hits; Huh7 NPC1 promoter luciferase reporter, 24 h; also: % of control where 0% means no effect; nearly all actives have a fitted effect of over 60% in size
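Luminescence read-out of NPC1 promoter-driven luciferase in stably transfected Huh7 cells; compounds delivered in DMSO and left 24 h at 37C, 5% CO2, qHTS titration format.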
ELG1 repair inh: ELG1-dependent DNA repair inhibition | AID 504467 | Potency, µM (top dose mostly 46.1 µM), for inactives: top-dose activity change, negative = inhibition, most hits filed as inhibitors | HEK293T ELG1-luciferase reporter, luminescence, 16 h; DNA damage induced by 5-fluorouridine | 330,000 compounds, 2.3% hits; also: % is scaled to controls: 0 for no effect and ±100 for the full control effect; nearly all actives have a fitted effect of over 55% in size
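Reporter activity after DNA damage by 5-fluorouridine is monitored. Compound-treated cells incubate 16 hr at 37 °C, then ONE-Glo is added for 30 min before luminescence reading.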
An asterisk follows results filed as active; [ ] = dose if it differs, or a comment. An excerpt weighted towards active compounds, which were near 9.4% of everything screened. Calls follow the shape of the dose curve; as a rule, active = well fitted curve in the direction sought with a large enough effect; inconclusive = small, poorly fitted or top-dose-only effect, or another doubt; inactive = no such curve, though single readings can be large; an effect the other way counts as inactive or inconclusive. Potency is read from the fitted curve at half-maximal effect.

Screening COCCn1c(SCC(=O)c2ccc(C)cc2C)nc2cc(C(=O)NC3CCCC3)ccc2c1=O returned FLuc counter -1%.
CCOc1ccc(C(=O)c2cccs2)cc1 was read as SMN2 splice up 12%, Rab9 promoter act inconclusive, ELG1 genotox inconclusive, FLuc counter 17µM*, NPC1 promoter act inconclusive and ELG1 repair inh inconclusive.
O=C(Nc1ccccc1)Nc1nnc(-c2cccs2)s1 was read as SMN2 splice up inconclusive, Rab9 promoter act inconclusive, ELG1 genotox 15%, FLuc counter -10%, NPC1 promoter act inconclusive and ELG1 repair inh inconclusive.
For CCOc1ccc(C(=O)/C=C/c2ccc(OC)c(OC)c2)cc1 the results were SMN2 splice up -21%, Rab9 promoter act 2%, ELG1 genotox 1%, FLuc counter 17µM*, NPC1 promoter act -2% and ELG1 repair inh -1%.
C=CCSc1nncn1/N=C/c1ccc(OC)cc1 was read as SMN2 splice up 13µM*, Rab9 promoter act 2.2µM*, ELG1 genotox 21µM*, FLuc counter 6.7µM*, NPC1 promoter act 2.8µM* and ELG1 repair inh inconclusive.
Screening CCOc1ccc(C2=NNC(c3cccs3)=Nc3ccc(OC)cc32)cc1 returned SMN2 splice up 4%, Rab9 promoter act -1%, ELG1 genotox -3%, FLuc counter 21µM*, NPC1 promoter act -4% and ELG1 repair inh inconclusive.
Screening COc1ccc(Oc2ncc3nc(-c4ccc(OC)cc4)c(=O)n(CCC#N)c3n2)cc1 returned SMN2 splice up -3%.
Screening O=C(O)c1cccc(S(=O)(=O)Nc2ccc3c(c2)CCC3)c1 returned Rab9 promoter act 4%, ELG1 genotox 5%, FLuc counter inconclusive, NPC1 promoter act -1% and ELG1 repair inh 11%.
Screening O=C(CSc1nc2ccccc2o1)N/N=C/c1ccc(O)c(O)c1 returned Rab9 promoter act -2%, ELG1 genotox 14%, FLuc counter 19µM*, NPC1 promoter act -5% and ELG1 repair inh inconclusive.
Screening Cc1ccccc1OCC(=O)Nc1ccc2c(c1)OCO2 returned SMN2 splice up -9%, Rab9 promoter act 7%, ELG1 genotox inconclusive, FLuc counter 13µM*, NPC1 promoter act inconclusive and ELG1 repair inh inconclusive.
CCN(CC)CCNC(=O)c1c(C)oc2ncnc(N3CCOCC3)c12 was read as FLuc counter 0%.
Cc1ccc(O)c(C(CC(=O)NCC2(c3ccccc3)CCCC2)c2ccccc2)c1 (configuration not stated) was read as SMN2 splice up -65% and FLuc counter 0%.
For CCCCCCCCCCCCCCC1CO1 (configuration not stated) the results were SMN2 splice up -8%.
`CCCCOCCOCCSC#N` gave SMN2 splice up -5%.
Screening NCCSC[C@H](N)C(=O)O returned SMN2 splice up -7%[9.22 µM].
Screening Cc1cc(-c2ccccc2)nc(N/N=C/c2ccco2)n1 returned SMN2 splice up 13%, Rab9 promoter act inconclusive, ELG1 genotox 7%, FLuc counter 12µM*, NPC1 promoter act inconclusive and ELG1 repair inh 1%.
`CCn1cc(/C=C(\NC(=O)c2ccccc2F)C(=O)NCCCN2CCOCC2)c2ccccc21` gave Rab9 promoter act -4%, ELG1 genotox -1%, FLuc counter 5%, NPC1 promoter act 1% and ELG1 repair inh 1%.
For COc1ccccc1C(=O)Oc1ccc(C(C)C)cc1 the results were SMN2 splice up -7%, Rab9 promoter act -1%, ELG1 genotox inconclusive, FLuc counter 9.5µM*, NPC1 promoter act -3% and ELG1 repair inh inconclusive.
`CCCCOC(=O)c1c(C)oc2c1cc(NS(=O)(=O)c1cc(OC)ccc1OC)c1ccccc12` gave SMN2 splice up 10% and FLuc counter -4%.
COC(=O)c1n[nH]n(-c2ccccc2)c1=O was read as SMN2 splice up 5% and FLuc counter 7%.
Screening COC(=O)C1(C(=O)OC)C[C@@H]2CON=C2[C@H]1c1ccccc1 returned SMN2 splice up 3%.
For O=C(Cc1ccc(-c2ccccc2)cc1)NCCS(=O)(=O)N1CCN(c2ccccc2F)CC1 the results were FLuc counter 3%.
For COc1ccc(CNC(=O)CSc2ccsc2[N+](=O)[O-])cc1 the results were SMN2 splice up inconclusive, Rab9 promoter act 2.2µM*, ELG1 genotox inconclusive, FLuc counter 17µM*, NPC1 promoter act inconclusive and ELG1 repair inh inconclusive.
For CC(C)n1c(NCc2nc3ccccc3n2C)nc2ccccc21 the results were SMN2 splice up -3%, Rab9 promoter act 2%, ELG1 genotox -2%, FLuc counter -18%, NPC1 promoter act 0% and ELG1 repair inh 6%.
Screening CCOC(=O)C(CC)Sc1c(CC)cnc2c1c(=O)n(C)c(=O)n2C (configuration not stated) returned FLuc counter 1%.
For COc1ccc(S(=O)(=O)N2CCN(c3ccc(Cl)c(Cl)c3)CC2)c2ccccc12 the results were SMN2 splice up -22% and FLuc counter 0%.
For CCOC(=O)C1CCCN(C(=O)CN2C(=O)/C(=C/c3ccc(OC)cc3)Oc3ccccc32)C1 (configuration not stated) the results were SMN2 splice up -50%, Rab9 promoter act -1%, ELG1 genotox -15%, FLuc counter 15µM*, NPC1 promoter act 0% and ELG1 repair inh 23µM*.
`COc1cc2nc(CSc3nc(-c4ccc(F)cc4)cs3)[nH]c(=O)c2cc1OC` gave SMN2 splice up -17%, Rab9 promoter act -4%, ELG1 genotox -5%, FLuc counter -3%, NPC1 promoter act 2% and ELG1 repair inh 23µM*.
O=C(Nc1nnc(S(=O)(=O)N2CCN(c3ccc(F)cc3)CC2)s1)c1ccco1 was read as Rab9 promoter act 3%, ELG1 genotox 5%, FLuc counter 19µM*, NPC1 promoter act 1% and ELG1 repair inh 19%.
